This is a sample that favours compounds with a hit; in the whole collection about 2.4% have one here.
Pol iota inh = qHTS for Inhibitors of Polymerase Iota. Pol iota fluorescent replication assay, 10 min. Potency, µM (series often up to 115 µM), for inactives: at the top dose activity, negative = inhibition, actives largely listed as inhibitors. hit rate 1% among 390,000. DNA polymerase iota (Homo sapiens), Q9UNA4. AID 588590, 2011
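Pol iota at 10 nM preincubated 15 min with compounds at room temperature; reaction started with fluorescent substrate, 50 nM final. Fluorescence read kinetically at 0 and 10 min; buffer-only wells as negative control.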
TDP1 inh = qHTS Assay for Inhibitors of Tyrosyl-DNA Phosphodiesterase (TDP1); Tyrosyl-DNA phosphodiesterase 1 (Homo sapiens), Q9NUW8; recombinant TDP1, AlphaScreen DNA substrate cleavage; Potency, µM (series often up to 130 µM), for the others: at the top dose activity change, negative = inhibition, usual class: inhibitors; hit rate 0.28% among 350,000; AID 485290, 2010; further: on the % scale 0 is the no-effect control and ±100 the full control effect; nearly all actives have a fitted effect of over 40% in size
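Recombinant human Tdp1 (E. coli-expressed, 1 nM final) preincubated with compounds 15 min at room temperature, then 5'-biotin/3'-phosphotyrosine-FITC DNA substrate (15 nM final) added for 5 min. AlphaScreen beads (10 ug/ml final) added 10 min; cleavage lowers signal.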
POLK inh = qHTS for Inhibitors of Polymerase Kappa. purified Pol kappa, fluorescent DNA synthesis assay, 10 min. Potency, µM (titrated, usually from 107 µM), for the others: at the top dose activity, negative = inhibition, hits mostly inhibitors. hit rate 0.53% among 400,000. AID 588579, 2011; further: on the % scale 0 is the no-effect control and ±100 the full control effect
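Enzyme at 10 nM met test compounds for 15 min at room temperature. Substrate addition (50 nM final) began the reaction, which was monitored by fluorescence at 0 and 10 min.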
Pol eta inh = qHTS for Inhibitors of Polymerase Eta | DNA polymerase eta (Homo sapiens), Q9Y253 | recombinant Pol eta, fluorescent DNA replication assay | Potency, µM (titrated, usually from 114 µM), inactives show at the top dose activity change, negative = inhibition, most hits filed as inhibitors | hit rate 1.2% among 390,000; further: on the % scale 0 is the no-effect control and ±100 the full control effect
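Pol eta at 10 nM preincubated with compounds 15 min at room temperature; reaction started with fluorescent substrate (50 nM final) and read kinetically at 0 and 10 min.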
FEN1 inhibitor = qHTS Assay for the Inhibitors of Human Flap endonuclease 1 (FEN1) | Recombinant FEN1 flap cleavage, fluorescence, 15 min | Potency, µM (top dose mostly 114 µM), for the others: at the top dose activity change, negative = inhibition, most hits filed as inhibitors | hit rate 0.35% among 390,000 | AID 588795, 2011; further: on the % scale 0 is the no-effect control and ±100 the full control effect; nearly all actives have a fitted effect of over 65% in size
Target sequence (P39748 whole entry, looked up): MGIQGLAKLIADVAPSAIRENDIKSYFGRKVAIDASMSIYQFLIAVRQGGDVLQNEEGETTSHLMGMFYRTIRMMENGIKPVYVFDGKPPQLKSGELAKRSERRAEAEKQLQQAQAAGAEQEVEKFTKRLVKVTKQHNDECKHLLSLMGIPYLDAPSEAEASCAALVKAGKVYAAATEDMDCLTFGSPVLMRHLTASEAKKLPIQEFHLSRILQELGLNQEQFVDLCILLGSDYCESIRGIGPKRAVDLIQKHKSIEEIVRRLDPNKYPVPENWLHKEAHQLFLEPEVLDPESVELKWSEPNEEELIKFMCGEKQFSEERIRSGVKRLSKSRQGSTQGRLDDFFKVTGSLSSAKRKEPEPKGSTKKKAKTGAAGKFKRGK
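Enzyme 10 nM, 15 min RT preincubation with compound; start with substrate 50 nM final; reads at 0 and 15 min; qHTS titration, four-parameter Hill fit.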
POLB inh = qHTS Assay for Inhibitors of DNA Polymerase Beta; P06746; Pol beta primer extension/strand displacement, fluorescence kinetic; Potency, µM (titrated, usually from 114 µM), without a hit: at the top dose activity change, negative = inhibition, most hits filed as inhibitors; hit rate 1.3% among 340,000; further: on the % scale 0 is the no-effect control and ±100 the full control effect
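Pol beta (10 nM) and compounds were preincubated 15 min at room temperature, then 50 nM substrate (final) started primer extension/strand displacement. Reads were taken at 0 and 10 min; concentration-response data were fitted to a four-parameter Hill equation.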
Starred values were filed as active, the others as inactive; u = inconclusive; x = no result given; [ ] = another dose, or the depositor's remark. The call rests on the fitted dose curve; in most records, active means well fitted curve in the direction sought with a large enough effect; inconclusive means small, poorly fitted or top-dose-only effect, or another doubt; inactive means no such curve, though single readings can be large; an effect the other way counts as inactive or inconclusive. Potency means the concentration at half of the fitted maximal effect.

SMILES	Pol iota inh	TDP1 inh	POLK inh	Pol eta inh	FEN1 inhibitor	POLB inh
CC(C)N1CCN(c2ccc(OC[C@@H]3CO[C@@](Cn4cncn4)(c4ccc(Cl)cc4Cl)O3)cc2)CC1	x	6%[56.1 µM]	-11%[12 µM]	x	x	x
Cc1cc2c(N)cccc2nn1	5.6µM*	-12%	89µM*	-11%	u	22µM*
CC1(OC(=O)C2CCCC2)C(=O)C=C2C=C3CCCCN3C=C2C1=O (configuration not stated)	u	6%[12.3 µM]	u	u	-3%	13%
COc1cc2nc(N3CCCCC3)nc(NC3CCN(C)CC3)c2cc1OC	-3%	x	-4%	x	u	x
Cc1ccccc1-c1nc(NCCN2CCOCC2)c2ccccc2n1	x	7.9µM*	1%[60.1 µM]	x	x	x
COc1ccc(N(Cc2cc(=O)[nH]c3ccccc23)C(=O)CCl)cc1	8%	x	3%	35µM*	-5%	32%
O=c1cc(-c2ccccc2F)[nH]c2cc3c(cc12)OCO3	x	x	9%[60.1 µM]	x	x	x
O=C(N/N=C/c1cccc(O)c1)c1ccc(NC(=O)C2CCCCC2)cc1	u	x	-15%	5%	-4%	32µM*
CC1(C)OCC(CSC2=C(SCC3COC(C)(C)O3)C(=O)c3ncccc3C2=O)O1 (configuration not stated)	x	3%	x	x	x	x
O=C(Nc1ccc(-c2nc3ccccc3o2)c(O)c1)c1cc(-n2cnnc2)ccc1Cl	u	-9%	-1%	-20%	u	35µM*
CC(C)n1cc(/C=N/NC(=O)COc2cccc3cccnc23)c2ccccc21	7.9µM*	3%	-29%	u	0%	u
Nc1cc2nc3ccccc3oc-2cc1=O	20µM*	-8%	45µM*	u	u	25µM*
N#Cc1c(SCC(=O)N2CCCCC2)nsc1SCC(=O)N1CCCCC1	27%	9%	-1%	2%	-7%	2%
CC(=O)OC1(C(F)(F)F)Oc2ccccc2NC1=O (configuration not stated)	-8%	3%	-9%	-4%	u	79µM*
COc1cccc2sc3ccc(NCc4ccc5c(c4)OCO5)cc3c(=O)c12	16µM*	x	79µM*	-6%	u	u
O=C(O)C(Cc1ccccc1)N1C(=O)/C(=C/c2ccccc2)SC1=S (configuration not stated)	2%	0%	2%	-21%	-3%	2%
CCOC(=O)c1cccc(NC(=O)c2cc(S(=O)(=O)N3CCCCCC3)cn2C)c1	28%	3%	-11%[60.1 µM]	-20%	-2%	-4%
COc1cccc(-c2nc(CS(=O)CC(=O)N3CCN(c4cccc(C(F)(F)F)c4)CC3)c(C)o2)c1 (configuration not stated)	-8%	5%	-4%[60.1 µM]	-16%	1%	u
[C-]#[N+][C@H](O[C@@H]1O[C@H](CO)[C@@H](O)[C@H](O)[C@H]1O)c1ccccc1	37%	x	18%	-6%	3%	x
O=C(/C=C/c1ccco1)OCn1nnc2ccccc2c1=O	29%	u	-4%	-5%	-2%	20µM*
O=C(c1ccc2c(c1)OCO2)c1cn(Cc2ccc(Cl)cc2)c2ccc(F)cc2c1=O	-2%	2%	-7%	-10%	-18%	24%
Cc1noc(NS(=O)(=O)c2ccc(NC(=O)c3ccc(N4C(=O)c5ccccc5C4=O)cc3)cc2)c1C	u	50µM*	u	79µM*	-22%	35µM*
Cc1ccccc1CNC(=O)c1ccccc1NC(=O)c1nsc2ccccc12	-4%	0%	-7%[60.1 µM]	17%	11%	-3%
N#C/C(=C\c1cc(Cl)cc(Cl)c1)c1cccnc1	x	6%	3%[19.4 µM]	x	x	x
Cc1ccc(-c2nc3ccccc3nc2-c2ccccc2)cc1	29%	79µM*	-3%	-4%	2%	-2%
SMILES	Pol iota inh	TDP1 inh	POLK inh	Pol eta inh	FEN1 inhibitor	POLB inh
Cc1ccc2nc(CS)[nH]c2c1	71%	x	7%	x	-1%	x
CCCC1Nc2ccc(C(=O)O)cc2C2C=CCC12 (configuration not stated)	18µM*	3%	35µM*	8.9µM*	u	35µM*
Cc1ccc(C(=O)O/N=C(\N)c2ccc(Br)cc2)cc1	89µM*	1%	-23%	-22%	-5%	u
Cn1c(O)c(/C=N/NC(=O)c2cc3ccccc3cc2O)c2ccccc21	u	2%[0.0935 µM]	-23%	-20%	4%	u
Cc1ncc([N+](=O)[O-])n1C[C@H](O)CCl	x	7%[21 µM]	-5%[12 µM]	x	x	x
Cc1c(C(=O)NC(C)C)oc2c1-c1[nH]ncc1CC2	25µM*	3%	2%	10%	3%	42%
CCCOc1ccc(C(=O)N/N=C/c2ccc(-c3ccc(S(=O)(=O)Nc4ncccn4)cc3)o2)cc1	u	-10%	50µM*	20µM*	u	-11%
COc1ccc(Nc2ccc(C(=O)O)cc2[N+](=O)[O-])cc1	-17%	3%	-10%	-12%	-2%	-4%
CCOC(=O)c1cccc(-n2nnc3c(sc4nc(C)c(Br)c(C)c43)c2=O)c1	6%	5%	12%	12%	2%	52%
Nc1ccc2c(c1)C(=O)N(c1ccc3ccccc3c1)C2=O	-3%	0%	-13%	x	8%	x
NC(=O)c1cccc2c1C(=O)N(C1CCCCC1)C2	u	-8%	u	50µM*	-11%	u
C=CCN=c1scc(C)n1/N=C/c1ccc(O)c(O)c1	u	6%	u	-6%	13%	2.5µM*
Cc1ccc(Cn2ncc(Cl)c(Cl)c2=O)cc1	-8%	3%	-11%	-4%	-4%	29%
CC1(C)O[C@@H]2C[C@H]3[C@H]4C[C@H](F)C5=CC(=O)C=C[C@@]5(C)[C@@H]4[C@H](O)C[C@]3(C)[C@]2(C(=O)CO)O1	x	9%[21 µM]	-10%[12 µM]	x	x	x
NC(=O)CN1CCN(C(=O)NC2CCCCC2)CC1	12%	4%	22%	-9%	29%	32µM*
CN(C)c1ccc(C(I)C(I)c2ccnc3ccccc23)cc1 (configuration not stated)	-7%	x	-2%	x	79µM*	x
Nc1cccc(N)c1	x	15%	x	x	x	x
CCCC1=Nc2cc(C(=O)NCCc3ccccc3)ccc2Sc2ccc(C)cc21	u	0%	u	u	79µM*	3%
Oc1ccc(/C=C\c2cc(O)cc(O)c2)cc1	x	14%[56.1 µM]	u	x	x	x
N#Cc1c(NCCN)nc(-c2ccco2)c2c1CCCC2	-4%	4%	-9%	-14%	-20%	56µM*

Screening results deposited in PubChem by National Center for Advancing Translational Sciences (NCATS).
